Relative % inhibition data for 39 compounds are collected here from the supplement of paper PMC3842684.

The first test deals with P. falciparum NF54-pfs16-GFP late (IV-V) stage gametocytes. Briefly: relative % inhibition of viable gametocyte number; higher = more gametocytocidal. Conditions: 0.5 µM; stage: late (IV-V) gametocyte; incubation 72 h. An outline of the steps:
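Early-stage (I/IIa, day 2) or late-stage (day 8) NF54 pfs16-GFP gametocytes were isolated by magnet and plated in 384-well poly-D-lysine imaging plates at 10% parasitaemia and 0.1% haematocrit, with compound in duplicate at 5 or 0.5 µM. After 72 h at 37°C under 5% CO2 and 5% O2, MitoTracker Red was added overnight. Confocal imaging scored elongated GFP objects whose MitoTracker signal passed a cut-off as viable gametocytes. Relative inhibition was normalised against vehicle and positive-control wells on the same plate.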
With `CCN(CC)CCNc1ncnc2c1[nH]c1ccc(Br)cc12`, the relative % inhibition is 12.4%.
Still for that read-out and setting: with `O=C(CCl)NCCOc1ccc(Cl)cc1Cl` the figure was 8.06%.
`COc1cc(-c2nc(-c3ccccc3)c(-c3ccccc3)[nH]2)cc(OC)c1O`: the relative % inhibition was -17%.
Still for that read-out and setting: in the case of `OC(Cn1nnc2ccccc21)Cn1c2ccc(Br)cc2c2cc(Br)ccc21` (stereo not given) it was 18.2%.
Still for that read-out and setting: with `CCc1c(C)c(=N)c2ccccc2n1C` the figure was -17.1%; with `O=C(Nc1cccc(-c2nc3ccccc3[nH]2)c1)c1cccc(NC(=O)c2ccco2)c1`, -1.52%; with `COc1cccc(O)c1CN1CCC2(CCCN(Cc3ccc(F)cc3)C2)C1` (stereo not given), 17.2%.
Consider `O=C1CC(O)(C(F)(F)C(F)(F)F)Oc2ccccc21` (stereo not given), for which the relative % inhibition was -15.1%.
As to `OCCNc1nc(Nc2ccc(Cl)c(Cl)c2)nc2ccccc12`, the relative % inhibition was 53.9%.
In the case of `CCOc1cc(Br)c(C(C)NC(=O)c2cccc(OC)c2)cc1OCC` (stereo not given), the relative % inhibition stood at 11.2%.
As to `COc1cccc(NC(=O)[C@H](C(C)C)n2c(=O)[nH]c3ccccc3c2=O)c1`, the relative % inhibition is 35%.
Same read-out and setting: with `Oc1ccccc1CN1CCN(C(c2ccccc2)c2ccccc2)CC1` the figure was 28.3%; with `COc1cc2c3cc1Oc1c(OC)c(OC)cc4c1C(Cc1ccc(O)c(c1)Oc1ccc(cc1)CC3N(C)CC2)N(C)CC4` (stereo not given), -24.9%.
On the same count and under the same terms, in the case of `COc1ccc(C(=O)C2CC2c2ccc(Cl)cc2)cc1` (stereo not given) it was 14.7%.
The same measure, in the same setting: in the case of `CC(C)CNC(=O)c1c(N)n(CCc2ccccc2F)c2nc3ccccc3nc12` it was 3.01%; in that of `O=C(Nc1cccc(C(F)(F)F)c1)c1cc(Cl)ccc1O`, 15%.
On to `CCOc1ccc(C2N(C)c3ccccc3N2C)cc1`, for which the relative % inhibition was -6.22%.
Turning to `COc1ccc(-c2cc(=O)oc3c4c(ccc23)OCN(Cc2ccc(F)cc2)C4)cc1`, the relative % inhibition was 25.1%.
Same read-out and setting: in the case of `OC(CNC1CCCC1)Cn1c2ccccc2c2ccccc21` (stereo not given) it was 24.2%; in that of `O=C(NCC1Cc2cccc(-c3ccncc3)c2O1)c1csc2c1CCCC2` (stereo not given), 5.28%; in that of `CCOc1cc2c(cc1OCC)C(c1cc(C)c(O)c(C)c1)NCC2` (stereo not given), 24.3%.

The same test, now with this note: 5 µM; stage: late (IV-V) gametocyte; incubation 72 h.
On to `CCN1CCN(c2cc(C)c3cc(NC(=O)c4ccc(OC)c(OC)c4)ccc3n2)CC1`, for which the relative % inhibition stood at 3.96%.
Turning to `CN1CCN(c2ncnc3c2[nH]c2ccc(Cl)cc23)CC1`, the relative % inhibition is 7.14%.
As for `CCOc1ccc(-c2nc(NC(=O)c3cccc(S(C)(=O)=O)c3)sc2C)cc1`, the relative % inhibition was -3.57%.
In the case of `CCOc1ccc(-c2nonc2NC(=O)c2cccc(C)c2)cc1OCC`, the relative % inhibition amounted to 18.4%.
As for `CCOC(=O)C1=C(C)N=c2sc(=Cc3ccccc3O)c(=O)n2C1c1ccc(OC)c2ccccc12` (stereo not given), the relative % inhibition came to 61.1%.
Still for that read-out and setting: in the case of `CCCOCc1cc(CN2CCN(c3cccc(Cl)c3)CC2)c(O)c2ncccc12` it was 102%; in that of `COc1ccc(-n2ccnc2SCC(=O)Nc2cc(C)ccc2C)c(OC)c1`, 15.9%.
On the same count and under the same terms, in the case of `CCN(CC)c1cc(C)c2cc(NC(=O)c3cccc(OC)c3)ccc2n1` it was 86.7%.
Same read-out and setting: in the case of `COc1ccc2nc(C)cc(Nc3cccc(O)c3)c2c1` it was -9.92%; in that of `Oc1ccc(Cl)cc1CNc1nc2ccccc2[nH]1`, 13.6%; in that of `O=C(NNc1cc(N2CCCC2)nc(N2CCCC2)n1)c1ccccc1`, 16.3%.
Turning to `O=C(Nc1nc(-c2ccccn2)cs1)c1ccccc1Br`, the relative % inhibition turned out to be 68.6%.
On the same count and under the same terms, in the case of `Cc1[nH]c(-c2ccc(F)cc2)cc1C(=O)NC1CCN(Cc2ccccc2)CC1` it was 15.4%; in that of `CCCN(CCC)CC(O)COc1ccccc1C(=O)Nc1ccccc1` (stereo not given), 65.1%; in that of `O=C(Nc1ccc(-c2nc3cc4ccccc4cc3[nH]2)cc1)c1cccc(Br)c1`, 7.93%.
With `Brc1ccc(Nc2nc3ccccc3nc2Nc2ccc(Br)cc2)cc1`, the relative % inhibition stood at 102%.
Same read-out and setting: in the case of `COCCN(C(=O)Cc1cccs1)C(C(=O)NCc1ccc(OC)cc1)c1ccc(C(C)C)cc1` (stereo not given) it was -1.94%; in that of `COc1ccc(C2c3ccc4ccccc4c3Oc3ncn(CCCN(C)C)c(=N)c32)cc1` (stereo not given), 115%.
Still for that read-out and setting: with `CCN(CC)CCNc1ncnc2c1[nH]c1ccc(Br)cc12` the figure was 27.1%; with `O=C(CCl)NCCOc1ccc(Cl)cc1Cl`, 5.3%.
On the same count and under the same terms, in the case of `COc1cc(-c2nc(-c3ccccc3)c(-c3ccccc3)[nH]2)cc(OC)c1O` it was 2.98%; in that of `OC(Cn1nnc2ccccc21)Cn1c2ccc(Br)cc2c2cc(Br)ccc21` (stereo not given), 43.4%; in that of `CCc1c(C)c(=N)c2ccccc2n1C`, -7.51%.
Regarding `O=C(Nc1cccc(-c2nc3ccccc3[nH]2)c1)c1cccc(NC(=O)c2ccco2)c1`, the relative % inhibition came to 0.95%.
As to `COc1cccc(O)c1CN1CCC2(CCCN(Cc3ccc(F)cc3)C2)C1` (stereo not given), the relative % inhibition came to 98.8%.
Regarding `O=C1CC(O)(C(F)(F)C(F)(F)F)Oc2ccccc21` (stereo not given), the relative % inhibition amounted to 4.41%.
Turning to `OCCNc1nc(Nc2ccc(Cl)c(Cl)c2)nc2ccccc12`, the relative % inhibition came to 52.3%.
The same measure, in the same setting: in the case of `CCOc1cc(Br)c(C(C)NC(=O)c2cccc(OC)c2)cc1OCC` (stereo not given) it was 42.6%; in that of `COc1cccc(NC(=O)[C@H](C(C)C)n2c(=O)[nH]c3ccccc3c2=O)c1`, 59.9%.
